Source: PubChem BioAssay
GRIN3A LBD mod – NR3A (human) ligand-binding domain modulation; Tm shift relative to glycine control, % at 25 µM; AID 1259313; NR3A LBD differential scanning fluorimetry, Tm shift; 0% = protein alone, 100% = glycine-bound protein; 340,000 compounds, 2.5% hits;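 active = melting temperature shift of at least 10% of the positive control shift, at one fixed dose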
MPTP block – blocks calcium-induced mitochondrial swelling | 360,000 compounds, 1.4% hits | AID 602449 | isolated mouse mitochondria, Ca2+ swelling absorbance, 30 min | inhibition, % at 10 µM;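 active = inhibition of 50% or more, scaled per plate between neutral and stimulator controls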;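 note: 0% = DMSO wells given calcium and 100% = 1 mM EGTA wells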
FAS TE block – blocks the thioesterase domain of human fatty acid synthase; recombinant FAS-TE, OMFH fluorogenic substrate, fluorescence endpoint; inhibition, % at 15 µM; AID 602261; 360,000 compounds, 0.67% hits; P49327;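 active = compounds whose normalised, plate-corrected inhibition of enzyme fluorescence in the single-dose primary screen is 50% or more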;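 note: 0% = DMSO with enzyme and 100% = substrate without enzyme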
p-CIP stab down – lowers stability of the mouse p/CIP coactivator protein. decrease of EGFP signal, % at 10 µM. 290,000 compounds, 0.01% hits. AID 1984. F442A p/CIP-EGFP cells, EGFP fluorescence, 16 h;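 active = EGFP signal decrease of at least 30% at 10 µM or well 3 SD below plate mean, unless failing retest; inactive = the rest, including hits failing retest or dose response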
MIN6 prolif-1 – MIN6 beta-cell proliferation induction; MIN6 cells proliferation, ATPlite luminescence, 48 h; cells starved in 0.2% serum; 100% = growth in 10% serum; 330,000 compounds, 0.29% hits; proliferation, % at 10 µM;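 active = compounds whose signal lies at least 3.5 SD above the mean of all wells on their plate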;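 note: 0% = DMSO-treated cells in low-serum medium and 100% = 10% serum control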
MIN6 prolif-2 – MIN6 beta-cell replication induction, confirmed | 920 tested, under 10 active | shares compounds with MIN6 prolif-1 | proliferation increase, % at 50 µM | MIN6 beta-cell proliferation, ATPlite luminescence, 48 h; cells kept in 0.2% serum; scaled between 0.2% and 10% serum;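 active = proliferation increase above 40% at any of the four tested concentrations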
FAS-TE inh conf – confirmation of human fatty acid synthase thioesterase inhibitors; 2,300 compounds, 45% hits; inhibition, % at 15 µM; recombinant FAS-TE, OMFH fluorogenic substrate, fluorescence; shares compounds with FAS TE block;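 active = compounds inhibiting the enzyme by at least 50% at 15 µM in any one of the replicates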;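 note: 0% = enzyme with DMSO only and 100% = wells lacking enzyme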
MPTP counter – membrane potential counter-screen of mitochondrial pore inhibitors. shares compounds with MPTP block. isolated mitochondria, Rhodamine 123 fluorescence. inhibition, % at 10 µM. 5,000 compounds, 78% hits. AID 624504; in the data active = inhibition above about 22%;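 note: 0% = DMSO vehicle and 100% = positive control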
MPTP swell DR – MPTP inhibition, dose response swelling confirmation; IC50, µM; 780 compounds, 58% hits; shares compounds with MPTP block; isolated mitochondria swelling, absorbance; in the data active = IC50 below about 20 µM
MPTP cs DR – counter-screen for mitochondrial permeability transition pore inhibitors, dose response. shares compounds with MPTP block. isolated mitochondria counterscreen, fluorescence read-out. IC50, µM. 780 compounds, 49% hits; in the data active = IC50 below about 80 µM
The depositor's hits bear a star; i = inactive; · = no result given. Rows were chosen to be rich in hits. Some 4.1% of all compounds tested hit in one or more screens of this group.

SMILES	GRIN3A LBD mod	MPTP block	FAS TE block	p-CIP stab down	MIN6 prolif-1	MIN6 prolif-2	others
Cn1c(=O)n(C)c2cc(S(=O)(=O)N3CCOCC3)ccc21	-11	0	-8	4	1	·
Cc1ccc(C(C(=O)NCc2ccccc2)N(Cc2cccs2)C(=O)c2ccc3c(c2)OCCO3)cc1 (stereo not given)	0	5	51*	0	-6	·	FAS-TE inh conf=32
Cc1ccc(C)c(NC(=O)CSc2nc3nc(-c4cccs4)cc(C(F)(F)F)c3c(=O)[nH]2)c1	9	77*	22	-15	-6	·	MPTP counter=61*
CCc1nc2c(OCc3ccc(Cl)cc3)cccn2c1N(C=O)Cc1ccccc1	·	0	64*	·	·	·	FAS-TE inh conf=71*
O=[N+]([O-])c1ccc(/C=N/NC(=S)Nc2ccccc2)o1	0	1	-4	-13	0	·
O=C(c1ccccc1)c1nc2ccccc2n(CCCn2c(=O)c(C(=O)c3ccccc3)nc3ccccc32)c1=O	-4	4	60*	-10	1	·	FAS-TE inh conf=17
COc1ccccc1CNC(=O)Nc1nc(C(N)CCc2ccccc2)cs1 (stereo not given)	·	11	-7	·	·	·
O=C(NCc1ccco1)c1cc2nc(-c3cccs3)cc(C(F)(F)F)n2n1	2	0	11	-5	7.8*	5
CS(=O)(=O)c1ccc(-c2csc(-c3cccnc3)n2)cc1	0	0	58*	-13	9.8*	3	FAS-TE inh conf=50*
C/C(=N\NC(=O)c1nnn(-c2nonc2N)c1CN(C)c1ccccc1)c1cccc(O)c1	5	0	8	1	-4	·
CC(=O)Nc1ccc(NC(=O)COc2ccc([N+](=O)[O-])cc2)cc1	0	0	10	1	0	·
O=C(CC[C@H]1O[C@@H](n2cnc3c(NC(=O)c4ccccc4)ncnc32)[C@H](O)[C@@H]1O)NCc1cccc2ccccc12	·	0	-7	·	·	·
COc1ccccc1N(CC(=O)NCCSc1ccccn1)S(=O)(=O)c1ccccc1	-1	2	-4	9	19*	-2
COc1ccc(-c2[nH]n(-c3ccc([N+](=O)[O-])cc3)c(=O)c2C=NCc2ccc(F)cc2)cc1	-2	7	23	6	-3	·
CCc1ccc(-c2csc3[n+]2CCN3C(C)=O)cc1	·	-3	-152	-4	-5	·
CC1CCN(CCOc2ccccc2-c2ccccc2)CC1	-1	14	-6	7	0.0*	-5
CCN(CC)C(=S)SCC(=O)c1c(C)[nH]c2ccccc12	-9	4	3	-17	0.0*	-6
CCC(=O)Nc1nc2ccc([N+](=O)[O-])cc2s1	0	3	4	1	-3	·
COc1ccc(NC(=O)C2CC2)cc1OC1CCCC1	-1	-1	-4	-8	2	·
COc1ccc(NC(=S)Nc2ccc3nc(C)c(C)nc3c2)cc1	-5	3	0	-11	-1	·
CC1(C)CN2C(=O)c3ccccc3C2(C)S1 (stereo not given)	-1	0	-2	-4	8.0*	0
O=C(NCCc1ccccc1)C1Cc2c(-c3ccccc3)ccnc2O1 (stereo not given)	·	0	4	·	·	·
COc1cc(/C=N/NC(=O)CSc2cc(C)c(Br)cc2C)ccc1O	7	19	14	9	-4	·
COC(=O)c1sccc1NC(=O)c1c(Cl)cnn1C	3	2	-2	24	9.0*	1
COCCNC(=S)NN(c1ccccc1)c1ccccc1	0	-1	0	-13	9.0*	-4
SMILES	GRIN3A LBD mod	MPTP block	FAS TE block	p-CIP stab down	MIN6 prolif-1	MIN6 prolif-2	others
COc1ccccc1OCCCCN1CCN(C(c2ccccc2)c2ccccc2)CC1	-1	82*	25	-12	-5	·	MPTP counter=-7;MPTP swell DR=i;MPTP cs DR=65*
Cc1cc(C)c2c(N)c3ccccc3nc2n1	-4	3	-6	-6	7.5*	-6
CCCCn1c(SCC(=O)Nc2sc3c(c2C(N)=O)CCC3)nnc1-c1ccccc1	0	0	4	·	8.3*	-6
COc1ccccc1NC(=O)c1[nH]c(C)c(C(C)=O)c1C	0	-2	-5	-2	-2	·
CCCN1Cc2cccc(C(=O)Nc3ccc(CC)cc3)c2C1=O	5	5	5	-14	7.1*	0
CCOc1ccc(NC(=S)/C(=C(\[O-])c2ccc(C)c([N+](=O)[O-])c2)[n+]2ccccc2)cc1	-3	0	-4	-13	-4	·
N#CC1(NC(=O)CSc2nnc(-c3ccccc3F)n2N)CCCCC1	1	-3	-6	·	-3	·
COc1ccc(/C=N/NC(=S)Nc2cc(C(F)(F)F)ccc2Cl)cc1	5	0	1	-4	0	·
O=C(Nc1ccc(NC(=O)c2ccco2)cc1)c1ccc2c(c1)OCCO2	10*	3	0	-13	-4	·
O=C(Nc1ccc2ccccc2c1)c1ccc(Cl)cc1Cl	-13	0	19	3	-4	·
COc1cccc(CNC2CCCc3ccccc32)c1OC (stereo not given)	1	60*	-4	3	9.1*	-3	MPTP counter=5;MPTP swell DR=>100;MPTP cs DR=>80
Cc1ccc(C(=O)Nc2c(C(=O)N3CCOCC3)cnn2-c2ccccc2)cc1	0	-1	3	0	-3	·
CC(C)C[C@H]1COc2cccc(N3CCSCC3)c2S(=O)(=O)N1	·	0	2	·	·	·
O=C(Nc1cccnc1)Nc1cccc(F)c1	0	1	-4	-5	-2	·
CCc1onc(C)c1C(=O)O	1	-1	-3	6	7.5*	-3
COc1cc(-c2noc(C)c2C#CC2(O)CCCCC2)cc(OC)c1OC	-1	0	6	3	12*	-6
Cc1ccc(C(C)C)c(OCC(=O)Nc2ccc3c(c2)nc(CCN2CCCCC2)n3C)c1	1	73*	-1	-5	-4	·	MPTP counter=-20;MPTP swell DR=6.1*;MPTP cs DR=75*
CN(Cc1ccc(C(C)(C)C)cc1)C(=O)Cc1ccc(S(=O)(=O)N2CCOCC2)s1	1	0	85*	·	-5	·	FAS-TE inh conf=89*
